Source: PubChem (Broad Institute)
Vif imaging = HIV Vif inhibition | HEK293T cells, Vif self-association by quenched fluorescence, imaging, 24 h | inhibition, % at 7.49 µM | actives 0.35% (n = 340,000); in the data active means inhibition above about 50%, passing the limit was not always enough
PDI turbidity = inhibitors of human protein disulfide isomerase; PDI insulin aggregation turbidity, A650, 90 min; actives 0.052% (n = 350,000); inhibition, % at 10 µM; AID 588391;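 active means mean inhibition across replicates of 30% or more, whatever share of single replicates reach that level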
Target sequence (P07237 whole entry, looked up): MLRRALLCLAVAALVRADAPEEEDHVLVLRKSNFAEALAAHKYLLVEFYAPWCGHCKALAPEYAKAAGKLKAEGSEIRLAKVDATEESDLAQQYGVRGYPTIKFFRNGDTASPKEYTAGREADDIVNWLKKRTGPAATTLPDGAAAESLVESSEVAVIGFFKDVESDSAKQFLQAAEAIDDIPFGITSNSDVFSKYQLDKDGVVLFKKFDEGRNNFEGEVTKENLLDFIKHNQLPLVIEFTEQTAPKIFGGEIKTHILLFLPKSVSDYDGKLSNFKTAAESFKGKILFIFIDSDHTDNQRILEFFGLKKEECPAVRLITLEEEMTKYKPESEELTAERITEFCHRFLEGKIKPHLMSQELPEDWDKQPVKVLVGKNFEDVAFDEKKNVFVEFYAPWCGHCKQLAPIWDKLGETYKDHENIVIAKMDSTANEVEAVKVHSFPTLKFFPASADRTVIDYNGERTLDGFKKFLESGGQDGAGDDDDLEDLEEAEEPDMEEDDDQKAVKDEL
PvdQ acylase = blocks Pseudomonas aeruginosa PvdQ acylase activity; actives 0.063% (n = 340,000); purified PvdQ acylase, fluorescence plate reader; inhibition, % at 10 µM; in the data active means inhibition above about 30%, passing the limit was not always enough
Glyco luc inh = blocks N-linked glycosylation in D54 reporter cells; D54 ERlucT glycosylation luciferase reporter, 24 h; percent of 100 nM tunicamycin response; actives 0.23% (n = 360,000); reporter increase, % at 12.5 µM;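 active means mean luciferase reporter signal, scaled so untreated is 0 and the glycosylation-blocking control 100, at or above a set limit in every replicate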;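 further: luciferase carries N-glycosylation sites so blocking glycosylation raises the light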
ERp5 block = blocks human ERp5 reductase activity on insulin | inhibition, % at 9.99 µM | actives 0.05% (n = 350,000) | ERp5 insulin aggregation, absorbance 650 nm, 90 min;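 active means mean replicate inhibition above about 25%, with every replicate also reaching it, limit read from the data, passing the limit was not always enough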
Of the large screens only hits and unclear results are named; the others gave an inactive call. Only some compounds are listed: those with a hit (about 0.56% of all), similar ones and a draw of the others.

O=C1c2ccccc2C(=O)c2c1cccc2N1CCCC1	none
COc1ccc(C(CNC(=O)c2ccc(NS(=O)(=O)c3ccc(F)cc3)cc2)N2CCOCC2)cc1 (stereo not drawn)	none (no result: Vif imaging)
C[C@@H]1NC(=O)OC1c1ccco1 (stereo partly drawn)	none
CC(=O)Oc1ccc(N2C(=O)C3C4C=CC(O4)C3C2=O)cc1 (stereo not drawn)	none (no result: ERp5 block)
NS(=O)(=O)c1ccc(CCNC(=O)C2CCCN(S(=O)(=O)c3cccnc3)C2)cc1 (stereo not drawn)	none (no result: PDI turbidity)
Cc1ccc(-c2cc(C(=O)NCc3ccccn3)c3ccccc3n2)cc1	Vif imaging 59.3 (no result: ERp5 block)
COc1ccc(-c2nc(C(N)=O)c3[nH]c(=O)n(-c4cccc(Cl)c4)c3n2)cc1OC	Glyco luc inh 36 (no result: ERp5 block)
CCc1ccc2nc3nc(C)cc(C)c3c(N)c2c1	Glyco luc inh 85.1 (no result: Vif imaging)
COc1ccc(N=C(C)C2=C(O)CSC2=O)cc1	PvdQ acylase 43.8
CCC(=O)Nc1ccc2c(c1)C(=O)N(C)[C@H]1CC[C@@H](CC(=O)NCC3CC3)O[C@H]1CO2	ERp5 block 36.3 (no result: Vif imaging, PDI turbidity, PvdQ acylase, Glyco luc inh)
CCCCNc1c(-c2ccc(OC)c(Sc3ccc(OC)cc3)c2)nc2ccccn12	none
Oc1cccc2c3c(oc12)CCCC3	Vif imaging 69.8 (no result: PvdQ acylase)
O=[N+]([O-])c1ccc(Sc2cccc[n+]2[O-])c2nonc12	Vif imaging 76.9
CCCC(=O)Nc1ccc(C(=O)Nc2cc(C(F)(F)F)ccc2Cl)cc1	none (no result: ERp5 block)
Cc1cc(S(=O)(=O)N(Cc2ccc(C(C)C)cc2)CC2CCCO2)ccc1-n1cnnn1 (stereo not drawn)	none
CCOCCCNC(=O)/C(C#N)=C/c1cc(Br)c(O)c(Br)c1	Glyco luc inh 29.8 (no result: ERp5 block)
CCC(=O)Nc1cccc(C2=NOC3(C2)C[C@@H](C(N)=O)N(C(=O)C2(C)CC2)C3)c1 (stereo partly drawn)	none
O=C(C[C@H]1CC[C@H]2[C@@H](COC[C@@H](O)CN2S(=O)(=O)c2cccc(Cl)c2)O1)NCc1ccc2c(c1)OCO2	none (no result: Vif imaging, PDI turbidity, PvdQ acylase, Glyco luc inh)
Cn1c(SCC(N)=O)nnc1-c1ccccc1	none (no result: ERp5 block)
CCOC(=O)COn1c(=O)c(-c2ccccc2)[n+]([O-])c2ccccc21	Vif imaging 76
CCCCNC(=O)c1cc(-c2ccc(F)cc2)on1	Glyco luc inh 37.0 (no result: ERp5 block)
COc1cc(-c2csc(C)n2)ccc1O	none (no result: ERp5 block)
CC(=O)Nc1ccc(NC(=O)[C@@H]2CCCC[C@@H]2C(=O)O)cc1	Vif imaging 83
CN(C)CCNC(=S)Nc1ccccc1Cl	Vif imaging 64.9
COC(=O)c1ccc2c(=O)n(Cc3ccco3)c(SCC(=O)Nc3cc(C)on3)nc2c1	Vif imaging 53, Glyco luc inh 62
N#Cc1ccc(C(=O)N(Cc2ccco2)c2c(N)n(Cc3ccccc3)c(=O)[nH]c2=O)cc1	PDI turbidity 33.2
Cc1cc(C)c2nc(NC(=O)c3ccc([N+](=O)[O-])o3)sc2c1	none
Cc1cccnc1NC(=O)c1ccc(S(=O)(=O)N2CCCC2)cc1	none (no result: Vif imaging, PvdQ acylase)
CCN(CC)C(=O)c1sc2nc(-c3cccs3)cc(-c3cccs3)c2c1N	Vif imaging 82.8
CC(=O)Nc1ccc2c(c1)C(=O)N(C)[C@H]1CC[C@H](CC(=O)NCC3CC3)O[C@@H]1CO2	ERp5 block 90.7 (no result: Vif imaging, PDI turbidity, PvdQ acylase, Glyco luc inh)
COc1ccc(/C=N/Nc2cc(C)nc3ccc(OC)cc23)c(OC)c1	Vif imaging 92
O=C1Cc2c(-c3ccccc3)cc(-c3cccc(Cl)c3)nc2-c2ccccc2N1	Glyco luc inh 72
CC(C)NC(=O)CC(=O)N/N=C\c1ccccc1C(=O)O	none
COc1ccc(C2Oc3ccccc3N2C(C)=O)cc1 (stereo not drawn)	none (no result: ERp5 block)
Nc1nonc1-c1nc2ccccc2n1CC(=O)NC1CCCC1	Vif imaging 50 (no result: ERp5 block)
Cc1ccc(N(CC(=O)NCc2ccc3c(c2)OCO3)C(=O)c2csnn2)cc1	none
c1ccc2c(CNc3ccc(CNc4ncn[nH]4)cc3)cccc2c1	none (no result: ERp5 block)
